Assay results as given in PubChem BioAssay (EPA / NIEHS).
Some structures have more than one record in an assay (separate samples or runs), and their calls can disagree. Active and inactive are the calls of the source. Rule for the calls: active = hit-call score of the fitted dose curve at least 0.9, where 1 is the maximum; inactive = score below 0.9.

Tests used:
[1] = read-out: Fatty acid synthase (Homo sapiens) (UniProt P49327); test: LTEA_HepaRG_FASN: Life Technologies and Expression Analysis (LTEA) Assay for Fatty Acid Synthase (FASN) using HepaRG (AID 2283448); conditions: mRNA level, 48 h; actives raise or lower the signal;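 for AC50: differentiated human HepaRG liver cells in serum-free induction medium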
How it was run: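 HepaRG, 48 h exposure, 8-pt half-log series top 100 uM, 0.5% DMSO vehicle, duplicates. Readout: FASN transcript by Fluidigm qRT-PCR; housekeeping-normalized; bidirectional curve fit vs DMSO baseline.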

[2] = read-out: Cyclin D2 (CCND2), CCND2 (gene 894); test: LTEA_HepaRG_CCND2: Life Technologies and Expression Analysis (LTEA) Assay for Cyclin D2 (CCND2) using HepaRG (AID 2283449); conditions: mRNA level, 48 h; actives raise or lower the signal;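 note: CCND2 transcript measured by TaqMan qRT-PCR and normalised to three housekeeping genes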
How it was run: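 HepaRG, 48 h dosing, 8-pt half-log curve from 100 uM, 0.5% DMSO; duplicate wells. Readout: CCND2 transcript by microfluidic qRT-PCR, housekeeping-normalised; bidirectional fit vs DMSO baseline.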

[3] = read-out: Cyclin Dependent Kinase Inhibitor 1A (CDKN1A), CDKN1A (gene 1026); test: LTEA_HepaRG_CDKN1A: Life Technologies and Expression Analysis (LTEA) Assay for Cyclin Dependent Kinase Inhibitor 1A (CDKN1A) using HepaRG (AID 2283450); conditions: mRNA level, 48 h; actives raise or lower the signal
How it was run: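 Expression quantified by Fluidigm qRT-PCR with ACTB, GAPDH and POLR2A normalization, fitted bidirectionally against 0.5% DMSO. Cells: HepaRG, plated 48 h then treated 48 h in serum-free induction medium, top concentration 100 uM with half-log dilutions.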

[4] = read-out: Cyclin D1 (CCND1), CCND1 (gene 595); test: LTEA_HepaRG_CCND1: Life Technologies and Expression Analysis (LTEA) Assay for Cyclin D1 (CCND1) using HepaRG (AID 2283451); conditions: mRNA level, 48 h; actives raise or lower the signal;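 for AC50: differentiated human HepaRG liver cells in serum-free induction medium; TaqMan qRT-PCR transcript level normalised to ACTB GAPDH and POLR2A housekeeping genes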
How it was run: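 Expression of CCND1 was quantified by qRT-PCR on Fluidigm arrays using ACTB, GAPDH and POLR2A as reference genes. HepaRG cultures, plated 48 h beforehand, were dosed for 48 h at up to 100 uM (half-log, 8 points) in 0.5% DMSO.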

[5] = read-out: catalase (CAT), CAT (gene 847); test: LTEA_HepaRG_CAT: Life Technologies and Expression Analysis (LTEA) Assay for catalase (CAT) using HepaRG (AID 2283452); conditions: mRNA level, 48 h; actives raise or lower the signal
How it was run: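 HepaRG cells in serum-free induction medium, 0.5% DMSO vehicle, exposed 48 h in duplicate over 8 half-log concentrations from 100 uM. CAT mRNA measured by qRT-PCR, normalized to ACTB, GAPDH, POLR2A; bidirectional fit versus DMSO.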

[6] = read-out: flavin-containing dimethylaniline monooxygenases 3 (FMO3), FMO3 (gene 2328); test: LTEA_HepaRG_FMO3: Life Technologies and Expression Analysis (LTEA) Assay for flavin-containing dimethylaniline monooxygenases 3 (FMO3) using HepaRG (AID 2283453); conditions: mRNA level, 48 h; actives raise or lower the signal
How it was run: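 Eight-point concentration-response in serum-free HepaRG cultures (top 100 uM, 0.5% DMSO, 48 h). Read-out: FMO3 mRNA level normalized to three endogenous control genes, fitted bidirectionally versus vehicle.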

[7] = read-out: Cytochrome P450 (CYP1A1), CYP1A1 (gene 1543); test: LTEA_HepaRG_CYP1A1: Life Technologies and Expression Analysis (LTEA) Assay for Cytochrome P450 (CYP1A1) using HepaRG (AID 2283454); conditions: mRNA level, 48 h; actives raise or lower the signal
How it was run: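 CYP1A1 transcript levels measured by Fluidigm qRT-PCR against three housekeeping genes, 48 h after chemical dosing of human HepaRG cells (highest concentration 100 uM, half-log steps, 0.5% DMSO vehicle). Gain or loss of signal fitted relative to DMSO.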

[8] = read-out: CFLAR gene, CFLAR (gene 8837); test: LTEA_HepaRG_CFLAR: Life Technologies and Expression Analysis (LTEA) Assay for CFLAR gene using HepaRG (AID 2283455); conditions: mRNA level, 48 h; actives raise or lower the signal
How it was run: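 qRT-PCR read-out (Fluidigm/TaqMan) of CFLAR mRNA, normalized to three housekeeping genes, in differentiated human HepaRG cells after 48 h chemical exposure; 8-point half-log series from 100 uM in 0.5% DMSO; bidirectional curve fitting versus DMSO.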

[9] = read-out: Forkhead box O1 (FOXO1), FOXO1 (gene 2308); test: LTEA_HepaRG_FOXO1: Life Technologies and Expression Analysis (LTEA) Assay for Forkhead box O1 (FOXO1) using HepaRG (AID 2283456); conditions: mRNA level, 48 h; actives raise or lower the signal
How it was run: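 HepaRG, 48 h exposure, 8-pt half-log series from 100 uM in 0.5% DMSO, duplicates; Fluidigm qRT-PCR mRNA, housekeeping-normalised; bidirectional fit vs DMSO baseline.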

[10] = read-out: growth arrest and DNA damage 45 (GADD45A), GADD45A (gene 1647); test: LTEA_HepaRG_GADD45A: Life Technologies and Expression Analysis (LTEA) Assay for growth arrest and DNA damage 45 (GADD45A) using HepaRG (AID 2283458); conditions: mRNA level, 48 h; actives raise or lower the signal
How it was run: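 HepaRG, 48 h exposure, 8 conc. (top 100 uM, half-log steps), 0.5% DMSO vehicle, duplicates. Read-out: qRT-PCR mRNA level, housekeeping-normalized (ACTB/GAPDH/POLR2A). Curves fit bidirectionally vs DMSO baseline.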

[11] = read-out: Forkhead box O3 (FOXO3), FOXO3 (gene 2309); test: LTEA_HepaRG_FOXO3: Life Technologies and Expression Analysis (LTEA) Assay for Forkhead box O3 (FOXO3) using HepaRG (AID 2283459); conditions: mRNA level, 48 h; actives raise or lower the signal
How it was run: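 qRT-PCR readout of FOXO3 transcript, normalized to three housekeeping genes (ACTB, GAPDH, POLR2A); gain or loss fitted against 0.5% DMSO vehicle. HepaRG cells, 48 h chemical exposure, 8-point half-log series, top 100 uM.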

[12] = read-out: ABC Transporter (ABCB1), ABCB1 (gene 5243); test: LTEA_HepaRG_ABCB1: Life Technologies and Expression Analysis (LTEA) Assay for ABC Transporter (ABCB1) using HepaRG (AID 2283460); conditions: mRNA level, 48 h; actives raise or lower the signal
How it was run: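 HepaRG, 48 h exposure, 8-pt half-log series from 100 uM, 0.5% DMSO vehicle, duplicates. Readout: ABCB1 transcript by Fluidigm TaqMan qRT-PCR, housekeeping-normalized; bidirectional curve fit vs DMSO baseline.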

[13] = read-out: ABC Transporter (ABCC3), ABCC3 (gene 8714); test: LTEA_HepaRG_ABCC3: Life Technologies and Expression Analysis (LTEA) Assay for ABC Transporter (ABCC3) using HepaRG (AID 2283462); conditions: mRNA level, 48 h; actives raise or lower the signal
How it was run: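 Transcript level by TaqMan qRT-PCR, normalised to three housekeeping genes, fitted in both directions relative to vehicle. Chemicals tested in duplicate at eight half-log concentrations up to 100 uM for 48 h on HepaRG cells (0.5% DMSO).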

[14] = read-out: ABC Transporter (ABCB11), ABCB11 (gene 8647); test: LTEA_HepaRG_ABCB11: Life Technologies and Expression Analysis (LTEA) Assay for ABC Transporter (ABCB11) using HepaRG (AID 2283463); conditions: mRNA level, 48 h; actives raise or lower the signal
How it was run: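 HepaRG, 48 h exposure, 8-pt half-log CRC top 100 uM, 0.5% DMSO vehicle, duplicates. Readout: TaqMan qRT-PCR of ABCB11 mRNA, housekeeping-normalized (ACTB/GAPDH/POLR2A). Bidirectional fit vs DMSO baseline.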

[15] = read-out: ABC Transporter (ABCC2), ABCC2 (gene 1244); test: LTEA_HepaRG_ABCC2: Life Technologies and Expression Analysis (LTEA) Assay for ABC Transporter (ABCC2) using HepaRG (AID 2283464); conditions: mRNA level, 48 h; actives raise or lower the signal
How it was run: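 Endpoint is ABCC2 transcript level from qRT-PCR, normalized to three housekeeping genes and fitted bidirectionally relative to DMSO. Human HepaRG cells received test chemical for 48 h at up to 100 uM (8 points, half-log steps, 0.5% DMSO), duplicate wells.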

[16] = read-out: ATP-citrate lyase (ACLY), ACLY (gene 47); test: LTEA_HepaRG_ACLY: Life Technologies and Expression Analysis (LTEA) Assay for ATP-citrate lyase (ACLY) using HepaRG (AID 2283466); conditions: mRNA level, 48 h; actives raise or lower the signal
How it was run: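 qRT-PCR readout of ACLY transcript after 48 h chemical treatment of HepaRG cells; expression normalized to three housekeeping genes. Eight-point half-log series, highest 100 uM, 0.5% DMSO vehicle. Gain or loss fitted against DMSO baseline.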

[17] = read-out: Peroxisomal acyl-coenzyme A oxidase 1 (ACOX1) gene, ACOX1 (gene 51); test: LTEA_HepaRG_ACOX1: Life Technologies and Expression Analysis (LTEA) Assay for Peroxisomal acyl-coenzyme A oxidase 1 (ACOX1) gene using HepaRG (AID 2283467); conditions: mRNA level, 48 h; actives raise or lower the signal
How it was run: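 HepaRG, 48 h chemical exposure, 8-pt half-log series from 100 uM top, 0.5% DMSO vehicle, duplicates. Readout: ACOX1 mRNA by Fluidigm qRT-PCR, housekeeping-normalized; bidirectional fit vs DMSO baseline.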

[18] = read-out: Broad substrate specificity ATP-binding cassette transporter ABCG2 (Homo sapiens) (UniProt Q9UNQ0); test: LTEA_HepaRG_ABCG2: Life Technologies and Expression Analysis (LTEA) Assay for ABC Transporter (ABCG2) using HepaRG (AID 2283465); conditions: mRNA level, 48 h; actives raise or lower the signal
How it was run: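 HepaRG, 48 h exposure, 8-pt half-log series from 100 uM, 0.5% DMSO vehicle, duplicates. Readout: ABCG2 transcript by qRT-PCR (Fluidigm array), housekeeping-normalized; bidirectional curve fit relative to DMSO baseline.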

[19] = read-out: growth arrest and DNA damage 45 (GADD45B), GADD45B (gene 4616); test: LTEA_HepaRG_GADD45B: Life Technologies and Expression Analysis (LTEA) Assay for growth arrest and DNA damage 45 (GADD45B) using HepaRG (AID 2283461); conditions: mRNA level, 48 h; actives raise or lower the signal
How it was run: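 Transcript level quantified by Fluidigm TaqMan qRT-PCR with three housekeeping genes for normalization, analyzed for up- or down-regulation against 0.5% DMSO. HepaRG cultures dosed 48 h at eight half-log concentrations up to 100 uM, duplicates.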

[20] = CEETOX_H295R_TESTO: CeeTox H295R High-throughput Steroidogenesis Assay for Testosterone (TESTO) (AID 2283457); conditions: actives raise or lower the signal
How it was run: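 Testosterone secreted into the medium over 48 h by H295R cells (maximum passage 10) was quantified by LC-MS/MS after MTBE extraction. Fitted in both directions against DMSO, with concentrations diluted until MTT viability was ≥70%.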

Measured: AC50

Fatty acid synthase (Homo sapiens), sequence (P49327 whole entry, looked up): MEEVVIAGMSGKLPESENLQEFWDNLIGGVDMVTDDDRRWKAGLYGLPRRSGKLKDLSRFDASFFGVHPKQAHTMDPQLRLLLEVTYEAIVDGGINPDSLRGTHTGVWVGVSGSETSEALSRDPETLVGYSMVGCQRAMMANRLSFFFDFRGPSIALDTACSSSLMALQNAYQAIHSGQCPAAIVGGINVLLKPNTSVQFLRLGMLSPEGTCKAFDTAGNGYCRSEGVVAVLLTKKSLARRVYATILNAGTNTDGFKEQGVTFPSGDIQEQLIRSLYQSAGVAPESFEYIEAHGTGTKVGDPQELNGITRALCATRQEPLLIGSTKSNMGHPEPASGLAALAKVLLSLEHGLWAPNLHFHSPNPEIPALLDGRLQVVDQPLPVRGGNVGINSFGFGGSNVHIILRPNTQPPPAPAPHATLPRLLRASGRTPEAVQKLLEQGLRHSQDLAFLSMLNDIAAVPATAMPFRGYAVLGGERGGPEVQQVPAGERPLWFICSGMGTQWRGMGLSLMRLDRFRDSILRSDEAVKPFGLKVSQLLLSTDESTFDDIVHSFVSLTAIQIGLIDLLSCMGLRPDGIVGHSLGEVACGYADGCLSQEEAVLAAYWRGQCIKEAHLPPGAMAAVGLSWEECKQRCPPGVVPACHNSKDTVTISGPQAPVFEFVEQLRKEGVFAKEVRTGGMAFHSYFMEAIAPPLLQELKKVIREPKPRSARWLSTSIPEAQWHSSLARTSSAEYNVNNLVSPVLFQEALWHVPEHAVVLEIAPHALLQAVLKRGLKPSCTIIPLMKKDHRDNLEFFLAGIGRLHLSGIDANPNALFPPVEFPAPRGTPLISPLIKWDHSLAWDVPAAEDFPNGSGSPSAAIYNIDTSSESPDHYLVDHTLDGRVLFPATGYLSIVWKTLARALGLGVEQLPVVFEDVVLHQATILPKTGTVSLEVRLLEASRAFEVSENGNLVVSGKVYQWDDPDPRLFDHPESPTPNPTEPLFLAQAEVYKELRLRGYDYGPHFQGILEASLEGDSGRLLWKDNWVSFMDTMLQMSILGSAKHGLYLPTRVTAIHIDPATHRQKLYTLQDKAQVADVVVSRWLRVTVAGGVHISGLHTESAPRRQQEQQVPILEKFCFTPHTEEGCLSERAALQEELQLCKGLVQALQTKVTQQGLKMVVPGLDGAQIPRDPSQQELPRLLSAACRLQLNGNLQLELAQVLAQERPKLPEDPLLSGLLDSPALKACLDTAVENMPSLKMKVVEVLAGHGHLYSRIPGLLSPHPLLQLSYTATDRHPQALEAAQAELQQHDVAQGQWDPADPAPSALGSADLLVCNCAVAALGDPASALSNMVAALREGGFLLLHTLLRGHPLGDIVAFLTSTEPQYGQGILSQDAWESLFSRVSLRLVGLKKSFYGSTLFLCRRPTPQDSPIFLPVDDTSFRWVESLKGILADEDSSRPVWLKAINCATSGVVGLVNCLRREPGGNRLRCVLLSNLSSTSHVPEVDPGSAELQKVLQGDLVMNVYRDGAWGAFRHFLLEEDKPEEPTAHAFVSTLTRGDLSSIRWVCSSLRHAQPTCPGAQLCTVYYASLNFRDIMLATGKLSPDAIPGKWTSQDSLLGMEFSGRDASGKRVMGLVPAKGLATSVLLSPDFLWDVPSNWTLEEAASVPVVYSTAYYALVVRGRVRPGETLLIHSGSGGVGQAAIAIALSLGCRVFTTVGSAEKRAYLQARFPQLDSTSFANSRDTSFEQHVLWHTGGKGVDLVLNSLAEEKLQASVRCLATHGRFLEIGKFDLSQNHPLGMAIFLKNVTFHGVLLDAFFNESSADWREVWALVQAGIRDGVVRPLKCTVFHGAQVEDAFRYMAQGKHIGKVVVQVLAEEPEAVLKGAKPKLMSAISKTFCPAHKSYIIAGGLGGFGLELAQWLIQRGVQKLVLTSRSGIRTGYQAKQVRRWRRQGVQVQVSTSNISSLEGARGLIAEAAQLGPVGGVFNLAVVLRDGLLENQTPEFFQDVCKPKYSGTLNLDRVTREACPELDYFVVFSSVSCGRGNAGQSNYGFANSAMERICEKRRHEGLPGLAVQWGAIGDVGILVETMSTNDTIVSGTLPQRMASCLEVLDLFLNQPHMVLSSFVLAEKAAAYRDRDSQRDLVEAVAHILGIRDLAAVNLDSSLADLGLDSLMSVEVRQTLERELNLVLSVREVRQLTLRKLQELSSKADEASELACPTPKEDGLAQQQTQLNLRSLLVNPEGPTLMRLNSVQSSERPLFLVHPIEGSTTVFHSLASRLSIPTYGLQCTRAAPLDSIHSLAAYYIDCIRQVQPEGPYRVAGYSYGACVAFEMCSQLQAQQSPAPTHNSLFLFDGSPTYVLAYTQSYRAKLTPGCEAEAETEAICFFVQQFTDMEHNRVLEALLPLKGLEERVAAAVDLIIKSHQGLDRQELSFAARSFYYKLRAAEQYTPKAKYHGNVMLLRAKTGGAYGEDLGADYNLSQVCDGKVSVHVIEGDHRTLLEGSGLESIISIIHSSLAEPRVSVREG
Broad substrate specificity ATP-binding cassette transporter ABCG2 (Homo sapiens), sequence (Q9UNQ0 whole entry, looked up): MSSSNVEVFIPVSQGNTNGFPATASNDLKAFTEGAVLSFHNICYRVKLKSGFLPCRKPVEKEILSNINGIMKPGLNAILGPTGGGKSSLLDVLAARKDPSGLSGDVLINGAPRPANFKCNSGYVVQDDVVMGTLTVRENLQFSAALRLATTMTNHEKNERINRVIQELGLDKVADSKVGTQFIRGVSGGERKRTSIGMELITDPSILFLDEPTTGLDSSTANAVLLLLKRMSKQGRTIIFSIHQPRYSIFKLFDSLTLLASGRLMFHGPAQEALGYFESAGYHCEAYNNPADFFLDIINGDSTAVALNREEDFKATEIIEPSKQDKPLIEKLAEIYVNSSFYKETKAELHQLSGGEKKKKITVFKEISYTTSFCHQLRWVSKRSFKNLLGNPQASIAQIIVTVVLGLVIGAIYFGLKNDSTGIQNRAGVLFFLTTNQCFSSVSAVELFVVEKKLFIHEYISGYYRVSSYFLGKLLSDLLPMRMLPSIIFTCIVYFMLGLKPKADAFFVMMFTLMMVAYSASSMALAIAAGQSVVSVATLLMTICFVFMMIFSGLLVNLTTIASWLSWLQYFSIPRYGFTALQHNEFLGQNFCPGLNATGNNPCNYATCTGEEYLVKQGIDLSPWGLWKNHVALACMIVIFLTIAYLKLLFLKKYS

CC(C)CCCCCCOC(=O)CCCCC(=O)OCCCCCCC(C)C
active: [7] 50 µM
not listed: [18] | [19] | [20]
inactive: all other assays above

CCCCCCCCCCCCN1CCCC1=O
active: [7] 68.2 µM
not listed: [19] | [20]
inactive: all other assays above

Cc1oc(-c2ccccc2)nc1CCOc1ccc(C[C@H](Nc2ccccc2C(=O)c2ccccc2)C(=O)O)cc1
inactive: [2] | [3] | [9]
active: [1] 31.9 µM | [4] 23.6 µM | [5] 29.4 µM | [7] 11.4 µM | [8] 30 µM | [10] 12.4 µM | [11] 64.6 µM | [12] 26.5 µM | [19] 58.4 µM | [13] 32.5 µM | [14] 23.6 µM | [15] 28.9 µM | [18] 27.7 µM | [16] 22.6 µM | [17] 27.3 µM

COCC(C)O (stereo unspecified)
not listed: [18] | [20]
inactive: all other assays above

CN1CCC[C@H]1c1cccnc1
active: [7] 70.6 µM | [17] 12.6 µM
not listed: [19] | [20]
inactive: all other assays above

CC(O)CO (stereo unspecified)
not listed: [6] | [18] | [20]
inactive: all other assays above

Cc1cc(C)c(O)c(C)c1
active: [7] 50 µM | [15] 26.8 µM
not listed: [20]
inactive: all other assays above

O=[N+]([O-])c1ccc(O)cc1
active: [7] 78.2 µM
inactive: [1] | [2] | [3] | [4] | [5] | [6] | [7] | [8] | [9] | [10] | [11] | [12] | [13] | [14] | [15] | [16] | [17]

CCC(C)(C)C1CCC(O)CC1 (stereo unspecified)
not listed: [6] | [20]
inactive: all other assays above

O=C(OCCOCCOC(=O)c1ccccc1)c1ccccc1
active: [7] 50 µM
not listed: [18] | [19] | [20]
inactive: all other assays above

CC(C)(C)c1cc(C(C)(C)C)c(O)c(C(C)(C)C)c1
active: [1] 50 µM | [15] 50 µM
not listed: [13] | [18] | [19] | [20]
inactive: all other assays above

N#C[C@@H]1CC(F)(F)CN1C(=O)CNC1CC2CCC(C1)N2c1ncccn1 (stereo partly specified)
active: [7] 72.1 µM
not listed: [18] | [19] | [20]
inactive: all other assays above

CCCCOCCO
active: [7] 50 µM
not listed: [18] | [19] | [20]
inactive: all other assays above

CCC(=C(c1ccc(O)cc1)c1ccc(OCCN(C)C)cc1)c1ccccc1
active: [7] 93.3 µM | [8] 97.3 µM | [9] 82.6 µM | [13] 82.1 µM | [15] 86.1 µM
not listed: [6] | [18]
inactive: all other assays above
